Results filed as inconclusive are left out. Activity calls are given as the source filed them. No rule for the calls is given here.
Test: qHTS Assay for Inhibitors of Influenza NS1 Protein Function: Mammalian Cell Viability
Conditions: NS1 counter-screen; at 100 µM (top of the series)
Text: Influenza is a world-wide public health problem and emerging forms of the virus have the potential to cause a pandemic of equal or greater magnitude to the outbreaks recorded in 1918, 1957 or 1968. Vaccine development is proceeding and there also exist two classes of anti-influenza compounds. However these therapeutic modalities are neither fully effective nor widely enough available to fulfill global needs. In addition their potential usefulness against newly emergent strains is not known. Efforts are needed to develop novel agents against influenza virus, including broad-spectrum agents. Identification of small molecules that inhibit NS1 function either directly or by interfering with specific cellular pathways may be a key to increasing our defense against the virus.
We have miniaturized and optimized a cell based assay in which NS1 from influenza A is expressed in the budding yeast S. cerevisiae. NS1 is a multi-functional protein that counters the host innate immune response and facilitates viral versus cellular gene expression. Expression of NS1 causes a pronounced slow growth phenotype in yeast due to its intrinsic molecular activities. Small molecules that suppress the slow growth phenotype can be identified by a straightforward growth recovery assay using optical density (OD) as the measurement. The same yeast strain not expressing NS1 was used as positive control in the yeast growth recovery assay.
Hits resulting from this primary screen and other follow-up screens, were tested in four concentrations for this mammalian cell viability assay, using MDCK cells.
NIH Chemical Genomics Center [NCGC]
NIH Molecular Libraries Probe Centers Network [MLPCN]
Assay Submitter (PI): Daniel Engel, University of Virgina
Opaque-walled 96-well plates were seeded with […] MDCK cells per well in 100 uL medium and incubated overnight at 37 deg C. The compound was added to triplicate wells for each concentration tested and incubated for 48 h at 37 deg C. The plate was equilibrated for 30 min at room temperature and 100 uL CellTiter Glo reagent (Promega) added according to the manufacturer's protocol. The plate was shaken for 2 min and then incubated for 10 min at room temperature. Luminescence was recorded in an LMAX 384 reader (Molecular Devices) with integration time of 1 s.

Compound | viability
COc1cc(-c2c3c(C)nn(-c4ccccc4)c3nc3[nH]c(=O)[nH]c(=O)c23)cc(OC)c1O | 98.6% (inactive)
COc1ccc(-n2nc(C)c3c(-c4ccc(O)c(OC)c4)ccnc32)cc1 | 108% (inactive)
COc1cc(-c2c(C#N)c(=O)[nH]c3c2c(C)nn3-c2ccccc2)cc(OC)c1OC | 97.8% (inactive)
COc1cc(-c2c(C#N)c(N)nc3c2c(C)nn3-c2ccc(C)c(C)c2)cc(OC)c1OC | 90.8% (inactive)
COc1ccc(-c2c(C#N)c(N)nc3c2c(C)nn3-c2ccccc2)cc1OC | 101% (inactive)
COc1cc(-c2c(C#N)c(N)nc3c2c(C)nn3-c2ccc(C)c(C)c2)ccc1O | 99.3% (inactive)
COc1ccc(-c2c(C#N)c(N)nc3c2c(C)nn3-c2ccc(F)cc2)cc1OC | 101% (inactive)
COc1cc(-c2c(C#N)c(N)nc3c2c(C)nn3-c2ccc(C)cc2)ccc1O | 94% (inactive)
Cc1nn(-c2ccccc2)c2nc3[nH]c(=O)[nH]c(=O)c3c(-c3ccc4c(c3)OCO4)c12 | 72.3% (inactive)
COc1ccc(-c2ccnc3c2c(C)nn3-c2ccc(F)cc2)cc1 | 114% (inactive)
COc1cc(-c2c(C#N)c(=O)[nH]c3c2c(C)nn3-c2ccccc2)ccc1O | 85.2% (inactive)
COc1cc(-c2ccnc3c2c(C)nn3-c2cccc(C(F)(F)F)c2)ccc1O | 114% (inactive)
COc1ccc(-c2c(C#N)c(N)nc3c2c(C)nn3-c2ccc(Cl)cc2)cc1OC | 103% (inactive)
COc1cccc(-c2ccnc3c2c(C)nn3-c2ccc(F)cc2)c1 | 4.7% (active)
COc1cccc(-n2nc(C)c3c(-c4ccc(O)c(OC)c4)ccnc32)c1 | 124% (inactive)
COc1ccc(-c2c3c(C)nn(-c4ccccc4)c3nc3[nH]c(=O)[nH]c(=O)c23)cc1O | 102% (inactive)
COc1cc(-c2c(C#N)c(N)nc3c2c(C)nn3-c2ccccc2)ccc1O | 101% (inactive)

Compound | viability
COc1cc(-c2ccnc3c2c(C)nn3-c2ccc(C(F)(F)F)cc2)ccc1O | 118% (inactive)
COc1ccc(-c2ccnc3c2c(C)nn3-c2ccc(F)cc2)cc1OC | 93.4% (inactive)
COc1cc(-c2c(C#N)c(N)nc3c2c(C)nn3-c2ccc(Cl)cc2)cc(OC)c1OC | 92.1% (inactive)
COc1cc(-c2c3c(C)nn(-c4ccccc4)c3nc3[nH]c(=O)[nH]c(=O)c23)ccc1O | 101% (inactive)
Cc1nn(-c2ccc(Cl)cc2)c2nc(N)c(C#N)c(-c3ccc(O)c(O)c3)c12 | 68.5% (inactive)
COc1ccc(-c2c(C#N)c(N)nc3c2c(C)nn3-c2ccc(C)cc2)cc1OC | 103% (inactive)
Cc1ccc(-n2nc(C)c3c(-c4ccc(O)c(O)c4)c(C#N)c(N)nc32)cc1 | 94.7% (inactive)
COc1cc(-c2ccnc3c2c(C)nn3-c2ccc(F)cc2)ccc1O | 65% (inactive)
COc1cc(-c2c(C#N)c(N)nc3c2c(C)nn3-c2ccc(F)cc2)ccc1O | 88% (inactive)
COc1cc(-c2ccnc3c2c(C)nn3-c2cccc(F)c2)ccc1O | 122% (inactive)
COc1cc(-c2c(C#N)c(N)nc3c2c(C)nn3-c2ccc(C)cc2)cc(OC)c1OC | 99.9% (inactive)
COc1cc(-c2c(C#N)c(N)nc3c2c(C)nn3-c2ccc(F)cc2)cc(OC)c1OC | 90.7% (inactive)
CCOC(=O)c1cnc2c(c(C)nn2-c2ccc(F)cc2)c1-c1ccc(O)c(OC)c1 | 54.9% (inactive)
Cc1nn(-c2ccccc2)c2nc(N)c(C#N)c(-c3ccc(O)c(O)c3)c12 | 105% (inactive)
COc1ccc(-c2c3c(C)nn(-c4ccccc4)c3nc3[nH]c(=O)[nH]c(=O)c23)cc1OC | 83.5% (inactive)
Cc1nn(-c2ccc(F)cc2)c2nc(N)c(C#N)c(-c3ccc(O)c(O)c3)c12 | 86% (inactive)

Reference: PubChem BioAssay AID623997 (National Center for Advancing Translational Sciences (NCATS), 2012)
